Screening results deposited in PubChem by The Scripps Research Institute Molecular Screening Center.
hcDAF12 agonist – activators of H. contortus DAF-12 nuclear receptor. HEK293 hcDAF-12 lit1-tk-luc reporter, luminescence; 0% DMSO, 100% Δ7-dafachronic acid. activation, % at 6.8 µM. 1.4% of 370,000 active;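 active = activation above the mean of all tested compounds plus 3 SD, cut at about 5.5% in these data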
hgDAF12 agonist – agonists of H. glycines DAF-12 nuclear receptor; 1.8% of 370,000 active; HEK293 GAL4-hgDAF12 UAS-luciferase reporter, agonist luminescence; normalized to butyrate control; activation, % at 6.8 µM;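 active = activation above a cutoff set at the mean of all screened compounds plus 3 SD, cut at about 10% in these data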
DAX1 inh-1 – inhibits human nuclear receptor DAX1. inhibition, % at 6.75 µM. P51843. 0.99% of 340,000 active. HEK293 Gal4-DAX1 luciferase reporter, luminescence;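 active = inhibition above the mean over all tested compounds plus 3 SD, cut at about 4.2% in these data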;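 also: inhibition shows as a rise in luminescence from relieved DAX1 repression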
Target sequence (P51843 207-470 limits assumed): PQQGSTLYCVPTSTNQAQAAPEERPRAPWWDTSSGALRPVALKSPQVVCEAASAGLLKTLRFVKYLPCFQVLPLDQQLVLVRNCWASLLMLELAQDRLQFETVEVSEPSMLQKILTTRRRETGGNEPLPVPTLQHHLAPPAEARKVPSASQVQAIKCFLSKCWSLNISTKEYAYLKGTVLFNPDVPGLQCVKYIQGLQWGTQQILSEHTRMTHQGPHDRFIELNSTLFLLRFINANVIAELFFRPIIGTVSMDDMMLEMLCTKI
GAA850 FXN act – frataxin GAA850 promoter activation; HEK293 lucGAA850 FXN promoter luciferase reporter, 24 h; percent of 10 µM SAHA response; activation, % at 6 µM; 0.56% of 360,000 active; AID 540364;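 active = activation above the average of all compounds screened plus 3 SD, cutoff fixed separately per campaign, cut at about 7.5% in these data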
ssDAF12 agonist – activators of S. stercoralis DAF-12 nuclear receptor; HEK293 ssDAF-12/GRIP1 lit1-tk-luc reporter, luminescence; % of 3 µM dafachronic acid response; activation, % at 6.8 µM; 1% of 370,000 active;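 active = activation above the mean over all tested compounds plus 3 SD, cut at about 0.9% in these data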
DAX1 inh-2 – DAX1 (NR0B1) inhibition, primary screen; HEK293T StAR-luciferase reporter, SF-1/DAX-1 repression relief; 1.1% of 370,000 active; AID 652010; inhibition, % at 6.8 µM;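 active = inhibition above the mean over all tested compounds plus 3 SD, cut at about 3.6% in these data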;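 also: higher inhibition means more luminescence from relief of DAX-1 repression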
GAA30 FXN cntr – counter-screen for GAA850 frataxin promoter activators: GAA30 promoter activation | shares compounds with GAA850 FXN act | HEK293 lucGAA30 FXN promoter luciferase, 24 h; DMSO = 0%, 5 µM ipriflavone = 100% | activation, % at 6 µM | 66% of 1,900 active | AID 588350;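 active = mean activation above the mean of solvent-only control wells plus 3 SD, cut at about 22% in these data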;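 also: counterscreen of GAA850 promoter hits where activity marks nonselective or luminescence artifacts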
GAA850 confirm – confirmation of GAA850 frataxin (FXN) promoter activators. activation, % at 6 µM. 86% of 1,900 active. HEK293 lucGAA850 FXN promoter luciferase reporter, 24 h; 100% = activation by SAHA. shares compounds with GAA850 FXN act. AID 588351;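 active = mean activation above a set limit taken from the primary screen, cut at about 8% in these data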
Large screens that a line does not name were inactive (follow-up assays come after a bar, where shown). Rows were chosen to be rich in hits. Some 4.5% of all compounds tested hit in one or more screens of this group.

O=C(NN=C1CCCCCCC1)c1ccccn1	none
CCN(CC)C(=S)SSC(=S)N(CC)CC	GAA850 FXN act 20 | GAA30 FXN cntr inactive | GAA850 confirm inactive
CCn1c(SCC(=O)NCCc2ccc(OC)c(OC)c2)nc2c([nH]c3ccccc32)c1=O	GAA850 FXN act 14 | GAA30 FXN cntr 26 | GAA850 confirm 8.2
NNc1nc(-c2ccccc2)cc(-c2ccccc2O)n1	none (no result: hcDAF12 agonist, hgDAF12 agonist, ssDAF12 agonist, DAX1 inh-2)
COc1cc(-c2cnc3c(NC=O)cc(-c4ccc(N5CCN(C)CC5)cc4)cn23)cc(OC)c1OC	hgDAF12 agonist 10.7, GAA850 FXN act 10.8 (no result: DAX1 inh-1) | GAA30 FXN cntr 109.5 | GAA850 confirm 51.2
Oc1ccc(-c2csc(-c3cccnc3)n2)cc1O	hgDAF12 agonist 13, GAA850 FXN act 14 | GAA30 FXN cntr 62 | GAA850 confirm 31
Cc1c(C(=O)Nc2ccncc2)oc2ccccc12	none
O=c1oc(-c2ccc(O)c(O)c2)cc2cccc(O)c12	hcDAF12 agonist 6.9, GAA850 FXN act 13, ssDAF12 agonist 2.6 | GAA30 FXN cntr 129 | GAA850 confirm 46
Cc1c(CCOC(=O)CC23CC4CC(CC(C4)C2)C3)sc[n+]1CC(=O)c1ccc(Br)cc1	none
CN1CCN(CCC(=O)Nc2cccc(Br)c2)CC1	none
Cc1cccc(CCNC(=O)c2cccc(NC3=NC4CS(=O)(=O)CC4S3)c2)c1 (stereo unspecified)	GAA850 FXN act 16 | GAA30 FXN cntr inactive | GAA850 confirm inactive
CN(C)c1cccc(/C=C2\CC3(OC(=O)c4cccc(F)c4)CCCN2C3)c1 (stereo unspecified)	none (no result: DAX1 inh-1, GAA850 FXN act)
CN(c1ccc(C(=O)Nc2ccc3c(c2)OCO3)cc1)S(C)(=O)=O	none
CC(=O)C1=C(C)N(CC(C)C)C(=S)NC1c1cccc(Cl)c1 (stereo unspecified)	none (no result: DAX1 inh-1, GAA850 FXN act)
COc1ccccc1-c1ccc2c(c1)C(C)(Cc1cccc(F)c1)C(=O)N2 (stereo unspecified)	GAA850 FXN act 11 (no result: DAX1 inh-1) | GAA30 FXN cntr inactive | GAA850 confirm 12
COC(=O)C(Cc1c[nH]c2ccccc12)NC(=O)c1cncc(Br)c1 (stereo unspecified)	none
C=C(C)CSc1nncn1/N=C/c1ccc(OC)cc1	GAA850 FXN act 11 | GAA30 FXN cntr 102 | GAA850 confirm 34
Oc1ccc(-c2csc(-c3ccccc3)n2)cc1O	GAA850 FXN act 8.8 | GAA30 FXN cntr 41 | GAA850 confirm 34
CCOc1ccc(N2CC(C(=O)NCCc3ccccc3)CC2=O)cc1 (stereo unspecified)	none
Nc1nc(-c2ccccc2)cc(-c2ccccc2O)n1	GAA850 FXN act 9.3 | GAA30 FXN cntr 53 | GAA850 confirm 48
Cc1ccc(OCCCCNC(C)c2ccccc2)c(C)c1 (stereo unspecified)	GAA850 FXN act 7.7 | GAA30 FXN cntr 24 | GAA850 confirm 8.8
CCc1nonc1NC(=O)c1oc2ccc(F)cc2c1C	none
CCOC(=O)c1ccccc1NC(=O)Nc1ccc(OC)c(OC)c1	GAA850 FXN act 9.6 | GAA30 FXN cntr inactive | GAA850 confirm 10
Cn1cccc1C(=O)N1CCN(S(=O)(=O)c2ccc([N+](=O)[O-])cc2)CC1	none (no result: DAX1 inh-1, GAA850 FXN act)
CCOC(=O)CSc1nc2ccsc2c(=O)[nH]1	none
CCOCCCN(C)C1CCN(C(=O)c2oc3ccccc3c2NC(=O)c2ccc(F)cc2)CC1	none
O=Nc1c(O)c2ccccc2c2ccccc12	none
CCc1cc2c(-c3ccccc3)cc(=O)oc2cc1OC(=O)c1cccs1	none
CC(=O)c1cccc(NC(=O)c2c(C)nn(-c3ccccc3)c2Cl)c1	none
C[C@H]1[C@@H](OC(=O)NCc2cccc(Cl)c2)CC[C@@]23CCCN2C(=O)CCC[C@@H]13	none (no result: DAX1 inh-1, GAA850 FXN act, DAX1 inh-2)
CC[C@]12c3[nH]c4ccccc4c3CCN1C(=O)C(CC(=O)NCC13CC4CC(CC(C4)C1)C3)C[C@@H]2C(=O)N1CCN(C(=O)C2CC2)CC1 (stereo partly specified)	GAA850 FXN act 9.0 | GAA30 FXN cntr inactive | GAA850 confirm inactive
N#C/C(=C\c1ccc[nH]1)C(=O)c1ccccc1	none
O=C(/C=C/c1cccs1)N1CCN(c2ccccc2F)CC1	none
CCN(Cc1ccc(OC)c(F)c1)C(=O)c1cc2ccccc2o1	GAA850 FXN act 8.5 | GAA30 FXN cntr 34 | GAA850 confirm 17
C=CC(=O)Oc1ccc(N2Cc3ccccc3C2=O)cc1	GAA850 FXN act 8.0 (no result: hcDAF12 agonist, hgDAF12 agonist, DAX1 inh-1, ssDAF12 agonist, DAX1 inh-2) | GAA30 FXN cntr 31.9 | GAA850 confirm inactive
Cc1cccc(OCCOCCSc2ncccn2)c1	none
COc1cccc(C2NC(=S)N(Cc3ccccc3)C(C)=C2C(C)=O)c1 (stereo unspecified)	none (no result: DAX1 inh-1, GAA850 FXN act)
Cc1ccc(C(=O)N2CCN(S(=O)(=O)c3ccc(C(C)C)cc3)CC2)s1	none
CN(C(=S)NC1CCCCC1)C1(c2ccccc2Cl)CCCCC1=O (stereo unspecified)	GAA850 FXN act 8.8 | GAA30 FXN cntr inactive | GAA850 confirm 9.2
O=C(Nc1ccc(Br)cn1)c1cccc(-c2cc3ccccc3oc2=O)c1	GAA850 FXN act 9.4 | GAA30 FXN cntr 118 | GAA850 confirm 33
CC(C)c1ccc(CNNC(=O)c2ccccc2)cc1	none
CCCn1cnc2c(cnn2-c2ccc(F)cc2)c1=O	GAA850 FXN act 10.0 | GAA30 FXN cntr 59 | GAA850 confirm 18
O=C(Oc1c(-c2ccccc2)oc2ccccc2c1=O)c1ccccc1	GAA850 FXN act 12.9 | GAA30 FXN cntr 45.3 | GAA850 confirm 18.7
CCOC(=O)c1sc(NC(=O)CCN2CCCCCC2)c(C(=O)OCC)c1C	GAA850 FXN act 10 | GAA30 FXN cntr inactive | GAA850 confirm inactive
COc1ccccc1NC(=O)C(=O)NCCCN1CCCC1=O	none
O=C(N/N=C/C(Br)=C/c1ccccc1)NC1CCCCC1	GAA850 FXN act 9.8 | GAA30 FXN cntr 51.4 | GAA850 confirm 21.8
Cc1c(C(=O)N2CCc3ccccc32)oc2c1C(=O)CC(C)(C)C2	GAA850 FXN act 11, DAX1 inh-2 4.0 | GAA30 FXN cntr 113 | GAA850 confirm 40
COC(=O)[C@]12CCCCC=C1N(Cc1ccc(OC)cc1)C(=O)[C@@H]2CC(=O)NCc1ccccc1	none (no result: DAX1 inh-1, GAA850 FXN act)
CCOC(=O)N1CCN(C(=O)C[C@H]2C[C@@]3(C(=O)OC)C(=C[C@H](C(C)(C)C)O[C@@H]3C)N(Cc3cccc4ccccc34)C2=O)CC1	none (no result: DAX1 inh-1, GAA850 FXN act)
